S1P2 antag = human S1P2 receptor antagonists, primary screen, cell-based | Sphingosine 1-phosphate receptor 2 (Homo sapiens), O95136 | cell-based S1P2 antagonist assay, inhibition at 5 uM | inhibition, % at 5 µM | 97,000 tested, 0.21% active | AID 736, 2007; in the data active = inhibition above about 45%;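 note: CRE beta-lactamase reporter cells expressing human S1P2 stimulated with S1P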
Target sequence (O95136 whole entry, looked up): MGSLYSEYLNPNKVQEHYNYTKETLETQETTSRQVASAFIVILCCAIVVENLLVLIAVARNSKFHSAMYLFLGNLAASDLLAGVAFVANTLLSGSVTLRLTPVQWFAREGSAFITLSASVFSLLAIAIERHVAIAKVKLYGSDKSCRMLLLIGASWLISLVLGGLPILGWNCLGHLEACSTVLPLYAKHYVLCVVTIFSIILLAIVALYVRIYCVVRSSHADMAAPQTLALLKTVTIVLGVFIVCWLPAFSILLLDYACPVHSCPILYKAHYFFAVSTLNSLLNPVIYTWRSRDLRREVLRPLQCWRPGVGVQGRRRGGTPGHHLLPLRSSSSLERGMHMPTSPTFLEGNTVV
PostGolgi yeast = phenotypic screen on post-Golgi transport, primary screen; post-Golgi transport phenotypic cell assay; inhibition, % at 10 µM; 98,000 tested, 0.9% active;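 note: yeast cells grown in 1536-well plates; yeast grown about 18 h at 30C before absorbance read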
PostGolgi ctrl = growth inhibition of yeast control strain, primary screen, counter-screen for post-Golgi transport modulator project. efflux-deficient yeast background strain, growth absorbance A615, 16 h. AID 738, 2007. 98,000 tested, 5% active. inhibition, % at 10 µM
GALR2 blocker = GALR2 antagonists in receptor-expressing cells, primary screen. Galanin receptor type 2 (Homo sapiens), O43603. antagonist mode. inhibition, % at 4 µM. 140,000 tested, 0.39% active. AID 828, 2007; in the data active = inhibition above about 27%;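 note: cells stimulated with galanin 1-16 at roughly its EC80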
GALR2 ag = GALR2 receptor agonists, primary screen, cell-based | GALR2-expressing cells, agonist activation read-out | activation, % (concentration not given with the values) | 140,000 tested, 0.48% active | AID 803, 2007; in the data active = activation above about 5%, passing the limit was not always enough
S1P2 ag = S1P2 receptor agonists, primary screen, cell-based. activation, % at 4.5 µM. S1P2-expressing cell line, agonist reporter read-out. 97,000 tested, 0.46% active. AID 729, 2007. Sphingosine 1-phosphate receptor 2 (Homo sapiens), O95136; in the data active = activation above about 16%
Numbers stand for hits; i = inactive; nt = not tested or not shown. Many of the other results were omitted from the sample, so hits are more common in it than they were. Cut-off read from the data, not from the text of the source, unless noted: active = inhibition above about 30%; inactive = the rest.

SMILES	S1P2 antag	PostGolgi yeast	PostGolgi ctrl	GALR2 blocker	GALR2 ag	S1P2 ag
CCOc1ccc(-n2c(N)c(C(=O)NCc3cccnc3)sc2=S)cc1	i	i	32.0	i	i	i
CCCn1c(NC(=O)c2ccc(C)cc2)nc2ccccc21	i	i	i	i	i	i
Cn1c(C(=O)N2CCN(c3nc4ccccc4s3)CC2)cc2sccc21	i	i	45.1	i	i	i
Cn1c(SCC(=O)N2c3ccccc3CCc3ccccc32)nnc1-c1ccc(O)cc1	nt	nt	nt	i	i	nt
CCCn1c(NC(=O)c2cccc(S(=O)(=O)N3CCCC3)c2)nc2ccccc21	nt	i	36	i	i	nt
CC(C)NC(=O)CSCc1c(F)cccc1Cl	i	nt	nt	i	i	i
N#C/C(=C/c1ccc(N2CCCCCC2)o1)c1cccc(F)c1	50	i	i	i	i	i
CC(C)NC(=O)c1ccc2c(c1)S(=O)(=O)c1ccccc1C2=O	i	i	i	i	i	18.2
COC(=O)c1nn(-c2ccc3c(c2)OCO3)cc1O	i	i	37	i	i	i
O=C(Cc1cnn(-c2ccccc2)c1)c1ccc(O)c(O)c1O	i	i	i	i	i	i
O=c1cc(-c2c(F)c(F)c(F)c(F)c2F)oc2ccccc12	i	i	i	i	i	i
OCc1nc2ccccc2n1CCCOc1ccc(Br)cc1	i	i	45.2	i	i	i
Cc1ccc(S(=O)(=O)N2CCSC2)cc1C	i	i	i	i	i	i
COc1ccc(/C=C/C(=O)Nc2sc3c(c2C(=O)NCc2cccnc2)CCCC3)cc1	i	i	52.3	i	i	i
O=C(O)c1ccc2c(c1)N(Cc1cccc(F)c1)C(=O)CS2	i	i	i	i	i	i
O=C(NC(Cc1c[nH]c2ccccc12)C(=O)NCc1ccc(F)cc1)OCc1ccccc1 (configuration not stated)	nt	nt	nt	i	i	nt
Cc1sc2nc(SCc3nc(-c4ccccc4)no3)n(-c3ccccc3)c(=O)c2c1C	i	nt	nt	i	i	i
CC(C)c1ccc(/C=N/NC(=O)c2c(Cl)cnn2C)cc1	nt	nt	nt	i	i	nt
CCOc1ccc(NC(=O)N(C2CCCCC2)C(C)c2cccnc2)cc1 (configuration not stated)	i	63	i	i	i	i
O=C(COC(=O)c1cccc(C(F)(F)F)c1)NCc1ccccc1	nt	nt	nt	i	i	nt
CCCn1c(=O)c2ccccc2n2c(SCC(=O)NCc3cccs3)nnc12	i	i	40.3	i	i	i
ClC(Cl)(c1nnnn1-c1ccccc1)c1nnnn1-c1ccccc1	nt	nt	nt	i	i	nt
Nc1c(C(=O)Nc2ccc(Br)cc2)sc2nc(-c3ccco3)ccc12	i	i	i	i	i	i
COc1cc2c(cc1OC)C(c1cc3ccccc3oc1=O)=NC(C)(C)C2	i	nt	nt	i	i	32.8
Cc1ccc(CN(Cc2cc3cc4c(cc3[nH]c2=O)OCCO4)Cc2nnnn2Cc2ccco2)cc1	i	i	i	i	i	i
SMILES	S1P2 antag	PostGolgi yeast	PostGolgi ctrl	GALR2 blocker	GALR2 ag	S1P2 ag
CCN1CCN(C(c2cc3cccc(C)c3[nH]c2=O)c2nnnn2Cc2ccccc2)CC1 (configuration not stated)	nt	i	i	i	i	nt
CCCN(CCC)CCNS(=O)(=O)c1ccc2c(c1)CCN2C(=O)C1CCC1	i	i	i	i	i	i
Cc1cc(CCCCCCCCc2cc(C)cc(=O)o2)oc(=O)c1	nt	nt	nt	i	i	nt
COc1cc(C=NCC2OCCc3ccccc32)cc(OC)c1 (configuration not stated)	nt	nt	nt	i	i	nt
O=C(N=Nc1c(O)[nH]c2ccc(Br)cc12)c1ccccc1-n1cccc1	i	i	37	i	i	i
O=C(CN1C(=O)C2C3C=CC(C3)C2C1=O)N1CC=C(c2ccccc2)CC1 (configuration not stated)	i	i	31	i	i	i
CN(C)S(=O)(=O)c1cc(NC(=O)COC(=O)CCSc2ccc(Cl)cc2)ccc1Cl	nt	nt	nt	i	i	nt
Cc1ccc2nc(C3CCN(S(=O)(=O)c4ccc5ccccc5c4)CC3)[nH]c2c1	i	i	i	i	i	i
O=C(NCC1OCCc2ccccc21)c1ccc(NC(=O)c2ccccc2Cl)cc1 (configuration not stated)	nt	nt	nt	i	i	nt
O=C(C1CCCN(S(=O)(=O)Cc2ccccc2)C1)N1CCC(Cc2ccccc2)CC1 (configuration not stated)	i	i	34.2	i	i	i
COc1cc(CNC2CCCC2)cc(Cl)c1OCc1ccccc1Cl	i	i	32.8	i	i	i
Cc1c(C(=O)COC(C)(C)C)[nH]c2ccccc12	i	i	i	i	i	i
CCN(CC)c1c2c(c(C#N)c3nc4ccccc4n13)CCC2	i	nt	nt	i	i	20
O=C(CSc1nnc(-c2ccncc2)n1-c1ccc(F)cc1)NNC(=O)c1cccc(O)c1	nt	nt	nt	i	i	nt
CCOC(=O)c1c(C)oc2c(CC(=O)c3ccccc3)c(Cl)c(O)c(O)c12	nt	nt	nt	i	i	nt
O=C1N[C@@H](Cc2ccccc2)C(=O)N1CCN1CCOCC1	i	i	i	i	i	i
CCC(CO)NC(=O)c1cc2c(s1)CCC2 (configuration not stated)	i	31	i	i	i	i
CCCCN(Cc1ccco1)C(=O)c1cc2c(=O)[nH]c3ccc(C)cc3c2s1	i	i	36	i	i	i
Cn1c(COc2ccc(Cl)cc2)nnc1SCc1ncc(-c2ccccc2)o1	i	i	46.7	i	i	i
CC(C)CC(c1nnnn1C(C)C)N1CCN(c2cccc(Cl)c2)CC1 (configuration not stated)	i	i	72.7	i	i	i
CCOC(=O)c1c(C)n(C)c2ccc(OC(C)C(=O)OC)cc12 (configuration not stated)	i	i	32	i	i	i
C=CCc1cccc([C@@H]2[C@@H](C)CC[C@H]3C(=O)N4[C@@H](c5cc(OC)c(OC)c(OC)c5)c5[nH]c6ccccc6c5C[C@H]4C(=O)N23)c1	nt	nt	nt	i	i	nt
O=S(=O)(c1ccccc1)c1cnn2c(C(F)(F)F)cc(-c3ccccc3)nc12	i	i	i	i	i	i
CCN(CC)c1ccc2cc(-c3nnc(-c4ccncc4)o3)c(=O)oc2c1	i	i	51.0	i	i	i
CCOC(=O)c1c(CN2CCCCC2C)oc2ccc(OC)cc12 (configuration not stated)	i	30	i	i	i	i
SMILES	S1P2 antag	PostGolgi yeast	PostGolgi ctrl	GALR2 blocker	GALR2 ag	S1P2 ag
Cc1ccccc1NC(=S)N(C)Cc1cn(C)c2ccccc12	nt	nt	nt	i	i	nt
CCN(CC)S(=O)(=O)c1ccc(OC)c(NC(=O)CSc2ccccc2)c1	i	i	i	i	i	i
C/C=C/C=N/NC(=O)CN(c1ccc(Br)cc1)S(=O)(=O)c1ccccc1	nt	nt	nt	i	i	nt
COc1ccccc1N1CCN(C(=O)COc2ccc(C)cc2Br)CC1	i	i	35	i	i	i
CC(C)Cn1c(=O)c(C(=O)Nc2ccccc2S(N)(=O)=O)c(O)c2ccccc21	nt	i	30	i	i	nt
Nc1nn(S(=O)(=O)c2cccc3nsnc23)cc1-c1ccc(Br)cc1	i	79	72	i	i	i

Bioassay records from PubChem.
